Here are results for six molecules from PubChem BioAssay (EPA / NIEHS).

The target of test [1] is Paired box protein Pax-6 (Homo sapiens) (UniProt P26367). As to the kind of experiment: ATG_Pax6_CIS: Attagene CIS-FACTORIAL HepG2 Assay for human Paired Box 6 (PAX6) (AID 2282956). The note with it: HepG2 CIS-FACTORIAL PAX6 reporter transcription, RNA readout; actives raise or lower the signal. The method in brief: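 Transient MRTU transfection of HepG2 → compound exposure 24 h → TriZol RNA, oligo(dT) RT → PCR, 6-FAM primer extension, HpaI cut → capillary electrophoresis; activity fitted both directions against DMSO.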

Test [2] can be described thus: ATG_PXRE_CIS: Attagene CIS-FACTORIAL HepG2 Assay for human Pregnane X Receptor Element (PXRE) (AID 2282957). The note with it: HepG2 Attagene CIS-FACTORIAL PXRE reporter, mRNA; actives raise or lower the signal. The gist of the method: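 Transiently transfected HepG2 cells were dosed and incubated for 24 h. RNA was then isolated, DNase-treated, reverse-transcribed and reporter sequences amplified. Labeled, HpaI-digested fragments were quantified by capillary electrophoresis against DMSO.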

Test [3] in a line: ATG_PPRE_CIS: Attagene CIS-FACTORIAL HepG2 Assay for human Peroxisome Proliferator-activated Response Element (PPRE) (AID 2282958). The note with it: HepG2 PPRE cis-element reporter, Attagene transcription factor profiling; actives raise or lower the signal. The method in brief: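 HepG2 cells are transiently transfected with multiplexed cis-promoter reporter units to report endogenous PPAR activity. After 24 h dosing, reporter mRNA is read by RT-PCR and capillary electrophoresis. Fitting is bidirectional against DMSO.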

The nature of test [4]: ATG_RORE_CIS: Attagene CIS-FACTORIAL HepG2 Assay for human RAR-related Orphan Receptor Element (RORE) (AID 2282959). The note with it: HepG2 Attagene cis-factorial RORE reporter, mRNA; actives raise or lower the signal. The gist of the method:
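HepG2 cells carrying transiently transfected cis-regulated reporter units; RORE-driven reporter mRNA quantified 24 h post-dosing by RT-PCR, 6-FAM primer extension, HpaI digestion and capillary electrophoresis. Bidirectional fit versus DMSO.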

Test [5] is described as follows: ATG_Sox_CIS: Attagene CIS-FACTORIAL HepG2 Assay for human SRY-box transcription factor (SOX) (AID 2282960). The following applies: HepG2 Attagene cis-factorial SOX reporter, mRNA; actives raise or lower the signal. The gist of the method:
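HepG2 cells transiently transfected with multiple cis-regulated reporter units, then dosed for 24 h. Reporter mRNA quantified by RT-PCR, fluorescent labelling, HpaI digestion and capillary electrophoresis; bidirectional fit versus DMSO.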

Test [6] has as its target Transcription factor Sp1 (Homo sapiens) (UniProt P08047). As to the kind of experiment: ATG_Sp1_CIS: Attagene CIS-FACTORIAL HepG2 Assay for human Specificity Protein 1 (Sp1) (AID 2282961). The note with it: HepG2 Sp1 cis-reporter transcription, actives raise or lower the signal. The method in brief: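 HepG2 cells transiently transfected with multiplexed cis-regulated reporter constructs, chemical exposure 24 h. Reporter mRNA quantified by RT-PCR with capillary electrophoresis; bidirectional fit relative to DMSO.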

A short description of test [7]: ATG_SREBP_CIS: Attagene CIS-FACTORIAL HepG2 Assay for human Sterol Regulatory Element Binding (SREBP) (AID 2282962). The following applies: HepG2 Attagene cis-factorial SREBP reporter, mRNA; actives raise or lower the signal. The method in brief: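 Transfected HepG2 (cis-regulated reporter library, endogenous TFs) → compound 24 h → total RNA → oligo(dT) RT → reporter-specific PCR → FAM primer extension, HpaI cut → CE fluorescence. Fit bidirectional vs DMSO.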

In test [8] the target is Signal transducer and activator of transcription 3 (Homo sapiens) (UniProt P40763). As to the kind of experiment: ATG_STAT3_CIS: Attagene CIS-FACTORIAL HepG2 Assay for human Signal Transducer and Activator of Transcription 3 (STAT3) (AID 2282963). The following applies: HepG2, Attagene cis-factorial STAT3 reporter transcription; actives raise or lower the signal. The gist of the method:
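Transcript-level reporter assay. HepG2 transient MRTU transfection, 24 h exposure, fluorescence detection after RT-PCR and CE; DMSO baseline.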

Test [9] in a line: ATG_TA_CIS: Attagene CIS-FACTORIAL HepG2 Assay for human TA Basal Promoter (AID 2282964). The following applies: HepG2 Attagene CIS-factorial TA basal promoter reporter; actives raise or lower the signal. The method in brief:
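Transient MRTU transfection of HepG2 preceded 24 h compound exposure. Reporter mRNA levels were then read by RT-PCR with capillary electrophoresis, and this background-control endpoint was fitted bidirectionally to DMSO.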

Test [10] in a line: ATG_TCF_b_cat_CIS: Attagene CIS-FACTORIAL HepG2 Assay for human T-Cell-Factor with beta-catenin (TCF/b-cat) (AID 2282965). The note with it: HepG2 TCF/beta-catenin cis-reporter transcription, actives raise or lower the signal. The method in brief: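 Using capillary electrophoresis as the read-out, labelled reporter cDNA fragments from transiently transfected HepG2 were sized and quantified. Exposure lasted 24 hours; activity in either direction was referenced to DMSO.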

Test [11] is described as follows: ATG_TAL_CIS: Attagene CIS-FACTORIAL HepG2 Assay for human TAL Basal Promoter (AID 2282966).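 Note: background control endpoint measuring basal TAL promoter reporter mRNA not a specific factor.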 The note with it: HepG2 Attagene cis-factorial TAL promoter reporter; actives raise or lower the signal. The gist of the method:
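Readout: reporter mRNA, fluorescence by CE. System: HepG2, transient multi-reporter transfection, endogenous TF activity. Exposure: 24 h. Analysis: bidirectional, DMSO-normalized; background control.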

A short description of test [12]: ATG_TGFb_CIS: Attagene CIS-FACTORIAL HepG2 Assay for human Transforming Growth Factor (TGF) (AID 2282967). The following applies: HepG2 Attagene CIS TGFb reporter, mRNA transcription; actives raise or lower the signal. The method in brief: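 After a 24-hour incubation with compound, transfected HepG2 cells were lysed for RNA; reporter cDNA was amplified, fluorescently end-labeled and separated by CE. DMSO served as baseline for bidirectional fits.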

Test [13] is described as follows: ATG_VDRE_CIS: Attagene CIS-FACTORIAL HepG2 Assay for human Vitamin D Receptor Element (VDRE) (AID 2282968). The following applies: HepG2 VDRE cis-reporter transcription, actives raise or lower the signal. The method in brief: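 RT-PCR/CE readout of reporter mRNA; HepG2, transient transfection, 24 h dosing; DMSO baseline; bidirectional analysis.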
Test [14] addresses Nuclear receptor subfamily 1 group I member 3 (Homo sapiens) (UniProt Q14994). As to the kind of experiment: ATG_CAR_TRANS: Attagene TRANS-FACTORIAL HepG2 Assay for human Constitutive Androstane Receptor (CAR) (AID 2282969; active = hit-call score of the fitted dose curve at least 0.9, where 1 is the maximum;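 note: activators raise reporter mRNA above DMSO so AC50 marks induction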). The following applies: HepG2 Attagene TRANS-FACTORIAL CAR reporter. The method in brief:
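HepG2 cells transiently transfected with multiplexed GAL4-UAS reporter units expressing chimeric NR-Gal4 proteins; compound exposure 24 h. Reporter mRNA measured by RT-PCR, 6-FAM labelling, HpaI digestion and capillary electrophoresis; gain-of-signal fitted against DMSO baseline.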

Test [15] addresses Steroid hormone receptor ERR1 (Homo sapiens) (UniProt P11474). As to the kind of experiment: ATG_ERRa_TRANS: Attagene TRANS-FACTORIAL HepG2 Assay for human Estrogen-Related Receptor alpha (ERRa) (AID 2282971; active = hit-call score of the fitted dose curve at least 0.9, where 1 is the maximum). The note with it: HepG2 Attagene TRANS reporter, ERRa transactivation. The gist of the method:
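HepG2 cells were transiently transfected with multiple GAL4-UAS reporter units, then dosed with compound for 24 h. Total RNA was reverse-transcribed, reporter cDNA PCR-amplified and fluorescently labelled, and fragments resolved by capillary electrophoresis; induction was compared with DMSO.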

The target in test [16] is X-box-binding protein 1 (Homo sapiens) (UniProt P17861). As to the kind of experiment: ATG_Xbp1_CIS: Attagene CIS-FACTORIAL HepG2 Assay for human X-box Binding Protein 1 (XBP1) (AID 2282972). The note with it: HepG2 XBP1 cis-element reporter, Attagene multiplex; actives raise or lower the signal. The gist of the method:
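HepG2, transient MRTU transfection (cis-promoter driven), 24 h compound exposure. Total RNA → oligo(dT) RT → PCR → 6-FAM labeling → HpaI cut → CE. Bidirectional fit vs DMSO.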

A short description of test [17]: ATG_M_19_TRANS: Attagene TRANS-FACTORIAL HepG2 Assay for M19 Transcription Factor (Internal Marker) (AID 2282974; active = hit-call score of the fitted dose curve at least 0.9, where 1 is the maximum). The note with it: HepG2 Attagene TRANS-FACTORIAL M19 internal marker reporter. The gist of the method: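 HepG2 transiently transfected with GAL4-UAS multiplex reporter constructs, exposed 24 h; reporter RNA quantified by RT-PCR, 6-FAM labeling, HpaI digestion and capillary electrophoresis; internal background marker fitted upward versus DMSO.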

In test [18] the target is Estrogen receptor (Homo sapiens) (UniProt P03372). As to the kind of experiment: ATG_ERa_TRANS: Attagene TRANS-FACTORIAL HepG2 Assay for human Estrogen Receptor alpha (ERa) (AID 2282970; active = hit-call score of the fitted dose curve at least 0.9, where 1 is the maximum). The note with it: HepG2 Attagene TRANS ERa GAL4 reporter, mRNA. The gist of the method: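 Transactivation via ERa-Gal4 chimera in HepG2; 24 hour incubation; reporter mRNA detected by fluorescence RT-PCR and capillary electrophoresis.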

Where “and” joins values, the source holds several entries; their conditions need not be identical. Equal values may be shown once. Inconclusive results are not listed. Some structures have more than one record in an assay (separate samples or runs), and their calls can disagree. Calls of active or inactive are those of the source. Rule for the calls, unless noted: active = hit-call score of the fitted dose curve at least 0.9, where 1 is the maximum; inactive = score below 0.9.

Chain of Estrogen receptor (Homo sapiens) (P03372 whole entry, looked up, the tested form may be a part): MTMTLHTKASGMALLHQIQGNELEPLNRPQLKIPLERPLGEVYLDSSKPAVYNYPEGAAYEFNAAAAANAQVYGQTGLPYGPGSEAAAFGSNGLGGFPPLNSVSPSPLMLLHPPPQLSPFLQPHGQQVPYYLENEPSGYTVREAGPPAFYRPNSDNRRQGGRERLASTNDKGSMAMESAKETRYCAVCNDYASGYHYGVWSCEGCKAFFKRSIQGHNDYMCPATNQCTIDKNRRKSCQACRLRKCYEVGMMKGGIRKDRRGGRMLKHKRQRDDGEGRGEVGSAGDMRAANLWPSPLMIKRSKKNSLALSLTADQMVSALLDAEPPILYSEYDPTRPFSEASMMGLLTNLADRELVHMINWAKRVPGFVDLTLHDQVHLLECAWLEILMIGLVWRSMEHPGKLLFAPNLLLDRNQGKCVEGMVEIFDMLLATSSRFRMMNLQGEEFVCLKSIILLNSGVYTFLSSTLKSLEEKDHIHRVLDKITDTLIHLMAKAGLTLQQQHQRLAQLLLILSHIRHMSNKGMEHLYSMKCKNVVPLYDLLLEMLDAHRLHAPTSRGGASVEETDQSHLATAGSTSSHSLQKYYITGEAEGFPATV
Chain of Transcription factor Sp1 (Homo sapiens) (P08047 whole entry, looked up): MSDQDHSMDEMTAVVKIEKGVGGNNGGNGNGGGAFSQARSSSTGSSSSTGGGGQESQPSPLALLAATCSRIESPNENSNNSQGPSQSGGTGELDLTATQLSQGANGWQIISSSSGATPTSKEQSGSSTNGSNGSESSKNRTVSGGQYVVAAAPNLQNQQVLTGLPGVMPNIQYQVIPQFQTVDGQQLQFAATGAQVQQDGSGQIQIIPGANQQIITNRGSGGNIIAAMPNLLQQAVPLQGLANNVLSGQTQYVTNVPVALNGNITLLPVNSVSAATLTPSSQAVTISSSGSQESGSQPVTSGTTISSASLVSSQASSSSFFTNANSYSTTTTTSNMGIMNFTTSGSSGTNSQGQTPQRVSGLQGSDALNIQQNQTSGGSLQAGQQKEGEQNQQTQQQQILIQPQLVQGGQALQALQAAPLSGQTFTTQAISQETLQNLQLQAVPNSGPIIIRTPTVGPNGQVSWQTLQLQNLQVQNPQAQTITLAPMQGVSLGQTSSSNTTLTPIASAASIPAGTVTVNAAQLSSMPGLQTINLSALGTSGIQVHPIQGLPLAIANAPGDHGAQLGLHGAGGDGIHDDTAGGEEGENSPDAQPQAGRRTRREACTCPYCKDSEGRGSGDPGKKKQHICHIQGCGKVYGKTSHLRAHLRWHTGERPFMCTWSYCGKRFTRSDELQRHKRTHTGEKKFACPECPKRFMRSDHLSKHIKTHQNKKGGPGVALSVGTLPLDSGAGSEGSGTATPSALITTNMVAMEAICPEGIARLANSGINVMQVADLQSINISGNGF
Chain of Nuclear receptor subfamily 1 group I member 3 (Homo sapiens) (Q14994 whole entry, looked up, the tested form may be a part): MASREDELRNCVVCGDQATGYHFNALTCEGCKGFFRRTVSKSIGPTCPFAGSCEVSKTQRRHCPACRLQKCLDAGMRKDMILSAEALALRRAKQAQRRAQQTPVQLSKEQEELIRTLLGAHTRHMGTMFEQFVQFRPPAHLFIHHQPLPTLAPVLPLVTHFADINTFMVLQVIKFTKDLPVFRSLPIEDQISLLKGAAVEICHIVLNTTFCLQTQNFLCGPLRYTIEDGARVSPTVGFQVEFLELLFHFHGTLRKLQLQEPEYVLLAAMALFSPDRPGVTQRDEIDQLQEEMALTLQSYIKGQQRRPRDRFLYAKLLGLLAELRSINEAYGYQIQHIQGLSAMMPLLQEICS
Chain of Paired box protein Pax-6 (Homo sapiens) (P26367 whole entry, looked up): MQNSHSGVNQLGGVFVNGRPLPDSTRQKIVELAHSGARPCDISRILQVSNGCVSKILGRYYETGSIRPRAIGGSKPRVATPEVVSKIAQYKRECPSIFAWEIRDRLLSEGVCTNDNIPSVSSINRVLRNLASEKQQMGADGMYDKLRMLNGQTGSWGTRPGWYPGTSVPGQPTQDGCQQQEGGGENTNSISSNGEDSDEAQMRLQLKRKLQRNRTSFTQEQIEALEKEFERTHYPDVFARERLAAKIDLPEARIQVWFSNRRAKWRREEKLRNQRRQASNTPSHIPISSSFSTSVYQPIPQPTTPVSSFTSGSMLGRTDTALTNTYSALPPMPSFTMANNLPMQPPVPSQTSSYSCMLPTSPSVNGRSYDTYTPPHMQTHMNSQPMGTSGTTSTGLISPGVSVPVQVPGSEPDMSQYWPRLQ
Chain of X-box-binding protein 1 (Homo sapiens) (P17861 whole entry, looked up): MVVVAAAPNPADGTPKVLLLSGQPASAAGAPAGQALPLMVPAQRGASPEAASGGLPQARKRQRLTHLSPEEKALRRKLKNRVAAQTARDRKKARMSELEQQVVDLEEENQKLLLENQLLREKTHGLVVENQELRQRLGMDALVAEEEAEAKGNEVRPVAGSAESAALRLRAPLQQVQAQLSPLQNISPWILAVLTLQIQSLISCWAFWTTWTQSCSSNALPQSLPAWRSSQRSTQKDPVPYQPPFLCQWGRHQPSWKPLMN
Chain of Signal transducer and activator of transcription 3 (Homo sapiens) (P40763 whole entry, looked up): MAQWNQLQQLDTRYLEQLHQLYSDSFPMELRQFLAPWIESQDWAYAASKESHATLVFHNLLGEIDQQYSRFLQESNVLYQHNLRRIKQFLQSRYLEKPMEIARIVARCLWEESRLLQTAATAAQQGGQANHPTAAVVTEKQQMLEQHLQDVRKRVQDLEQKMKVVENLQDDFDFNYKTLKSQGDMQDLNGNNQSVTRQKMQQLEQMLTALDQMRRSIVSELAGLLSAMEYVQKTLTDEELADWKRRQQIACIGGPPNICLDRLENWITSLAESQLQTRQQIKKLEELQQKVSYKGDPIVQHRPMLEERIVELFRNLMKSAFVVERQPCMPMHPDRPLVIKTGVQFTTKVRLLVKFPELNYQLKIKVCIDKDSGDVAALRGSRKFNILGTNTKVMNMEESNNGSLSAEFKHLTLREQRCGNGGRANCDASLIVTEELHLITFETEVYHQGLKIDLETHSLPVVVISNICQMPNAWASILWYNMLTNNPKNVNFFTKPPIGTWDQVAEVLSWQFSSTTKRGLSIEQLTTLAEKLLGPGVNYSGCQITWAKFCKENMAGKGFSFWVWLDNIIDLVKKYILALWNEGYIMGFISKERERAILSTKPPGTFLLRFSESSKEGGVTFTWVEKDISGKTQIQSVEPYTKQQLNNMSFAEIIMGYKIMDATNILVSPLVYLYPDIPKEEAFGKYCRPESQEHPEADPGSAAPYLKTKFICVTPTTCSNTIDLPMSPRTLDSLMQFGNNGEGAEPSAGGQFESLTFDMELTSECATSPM
Chain of Steroid hormone receptor ERR1 (Homo sapiens) (P11474 whole entry, looked up, the tested form may be a part): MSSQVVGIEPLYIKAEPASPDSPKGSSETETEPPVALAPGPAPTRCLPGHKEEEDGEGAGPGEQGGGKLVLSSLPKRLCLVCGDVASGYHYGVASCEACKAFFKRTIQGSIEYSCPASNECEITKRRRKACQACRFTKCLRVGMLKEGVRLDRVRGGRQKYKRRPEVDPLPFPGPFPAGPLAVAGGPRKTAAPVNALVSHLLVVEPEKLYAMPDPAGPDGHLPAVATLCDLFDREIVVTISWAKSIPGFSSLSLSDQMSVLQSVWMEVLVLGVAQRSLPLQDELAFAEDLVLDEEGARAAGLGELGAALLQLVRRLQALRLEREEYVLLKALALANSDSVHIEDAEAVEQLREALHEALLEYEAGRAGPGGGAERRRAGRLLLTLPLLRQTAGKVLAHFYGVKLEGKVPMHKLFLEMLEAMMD

What is called AC50 is the midpoint of the concentration-response curve, whichever way the signal moves. Turning to `CN(C)CCO`, the outcome in test [1], in [2], in [3], in test [4], in test [5] and in [6] was inactive. The molecule was called inactive in test [7], in test [8], in test [9], in test [10], in test [11] and in test [12]. In addition, the result in test [13], in test [14], in [15], in test [16] and in [17] was inactive. In test [2], the AC50 was 100 µM (active).
In the case of `CC(C)(c1ccccc1)c1ccc(O)cc1`, the half-maximal activity concentration (AC50) in [1] is 52.3 µM (active) and 39.5 µM (active); in [2], 2.59 µM (active) [middle of 4 runs]; in test [3], 22.6 µM (active) and 33.4 µM (active); in test [4] it was 48.9 µM (active); in test [5], 50.8 µM (active); in [6] it was 51.9 µM (active) and 53.1 µM (active). The AC50 is 55.9 µM (active) and 54.6 µM (active) in test [8]; 54 µM (active) in test [9]; 39.9 µM (active) and 54.5 µM (active) in test [10]; 2.17 µM (active) and 21.3 µM (active) and 10.6 µM (active) in [13]; 277 nM (active) [middle of 4 runs] in test [18]; 52.7 µM (active) and 52.2 µM (active) in test [16]. The molecule was called inactive in [1], in test [3], in test [4], in test [5], in [6] and in [7]. The call in test [8], in test [9], in test [10], in test [11], in [12] and in test [13] was inactive. Besides, the molecule was classed as inactive in test [14], in test [16] and in test [17].
In the case of `COS(=O)(=O)OC`, the result in [1], in test [2], in test [3], in test [4], in test [5] and in [6] was inactive. Besides, the result in test [7], in test [8], in test [9], in [10], in test [11] and in test [12] was inactive. The call in test [13] and in test [16] was inactive.
Take `Clc1ccc(C(Cl)(Cl)Cl)cc1`: the outcome in test [1], in [2], in [4], in test [5], in test [6] and in test [7] was inactive. Also, the molecule was classed as inactive in test [8], in test [9], in [10], in test [11], in test [12] and in test [15]. In [16], the result was inactive.
In the case of `CC#Cc1cc(C)nc(Nc2ccccc2)n1`, the half-maximal activity concentration (AC50) was 68.1 µM (active) in [1]; 26.5 µM (active) in test [2]; 51.6 µM (active) in test [4]; 100 µM (active) in [9]; 41.8 µM (active) in test [10]; 65.6 µM (active) in test [13]. The molecule was classed as inactive in test [3], in test [5], in test [6], in [7], in test [8] and in test [11]. In addition, the outcome in [12] and in test [16] was inactive.
For `CCOP(=S)(OCC)SCSC(C)(C)C`, the result in [1], in test [3], in test [5], in test [6], in [8] and in [9] was inactive. The call in [10], in [11], in [12], in test [13], in test [14] and in [16] was inactive. For the same molecule, the result in test [17] was inactive. Further, the concentration at half-maximal activity (AC50) in [2] is 7.42 µM (active) and 2.05 µM (active); in test [7] it was 100 µM (active) and 73.9 µM (active); in test [18] it was 19.8 µM (active) and 13.2 µM (active).
